# Measured values: PubChem BioAssay
# Records with an inconclusive call do not appear. Activity calls are given as the source filed them.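 Rule for the calls, unless noted: active = efflux inhibition above 0.42, the validation set average plus 4 SD; inconclusive = no clear call, values can overlap the other calls; inactive = the rest.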
# Columns and labels:
# [1] = yeast TOR pathway RPL19A-GFP modulators, primary screen, cell-based, S. cerevisiae, multiplex flow cytometry (AID 1862; in the data active = percent of DMSO control GFP below about 86%;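 note: lower values mimic rapamycin by blocking the RPL19A rise seen in DMSO cells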); details: S. cerevisiae RPL19A-GFP strain, flow cytometry fluorescence, 3 h; at 10 µM; stronger effect = lower value
# [2] = modulators of MEP2-GFP levels in yeast, primary screen, S. cerevisiae, multiplex flow cytometry (AID 1867;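 active = GFP response, as percent of the DMSO control, above the screen-wide mean plus 3 SD, about 139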;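 note: median GFP channel fluorescence of barcode-gated MEP2-GFP cells measured by flow cytometry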); details: S. cerevisiae MEP2-GFP strain, 3 h, at 10 µM, stronger effect = higher value, 100% means same as DMSO wells
# [3] = modulators of CIT2-GFP expression in yeast, primary screen, S. cerevisiae, GFP fusion, multiplex flow cytometry (AID 1870;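 active = percent response above a set limit, the screen-wide mean plus 3 SD, cut at about 130% in these data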;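 note: barcoded CIT2-GFP strain pooled with four other GFP strains with rapamycin as positive control; median GFP fluorescence per well over plate mean of DMSO wells so 100% = DMSO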); details: 3 h, at 10 µM, stronger effect = higher value
# [4] = modulators of LAP4-GFP expression in yeast, primary screen, S. cerevisiae, multiplex flow cytometry (AID 1873;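 active = GFP signal, as percent of the solvent control, above the screen mean plus 3 SD, about 149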); details: 3 h, at 10 µM, stronger effect = higher value
# [5] = modulators of AGP1-GFP expression in yeast TOR pathway, primary screen, cell-based, multiplex flow cytometry, S. cerevisiae (AID 1887;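 active = GFP signal above the screen-wide mean plus 3 SD, that is over about 124.5% of the solvent control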;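 note: AGP1-GFP fusion strain of S. cerevisiae within a five-strain barcoded multiplex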); details: 3 h, at 10 µM, stronger effect = higher value
# [6] = inhibitors of CD8+ T cell-vesicle binding, pilot screen, LFA-1/ICAM-1 modulator project, MLPCN validation set, flow cytometry (AID 2523;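 active = response below a set limit, under 55% cells CD8-positive and vesicle-bound, and CD8 cells' 90th-percentile brightness under 279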;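 for vesicle binding response: mean PE anti-B7-1 fluorescence of CD8+ cells relative to row control; 100% = QL9-loaded vesicles with DMSO vehicle in the same plate row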); details: 2C mouse CD8+ T cells, at 7 µM, stronger effect = lower value; double positive events: measured here: CD8+/vesicle+ event percentage
# [7] = target: Integrin beta-1 (Homo sapiens) + Integrin alpha-4 (Homo sapiens) (UniProt P13612+P05556); assay: inhibition of HUTS-21 binding to VLA-4, pilot screen, VLA-4 allosteric modulator project, U937 cells, HUTS-21 mAb, flow cytometry, validation set (AID 2674;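 active = inhibition above 50%, about 3 SD of the validation set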;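 note: antibody binding induced by the VLA-4 ligand LDV present at three times its Kd; 0% = LDV ligand with antibody and no compound and 100% = antibody without LDV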); details: HUTS-21 LIBS mAb binding, at 6.7 µM, stronger effect = higher value, binding induced by LDV ligand
# Integrin beta-1 (Homo sapiens) + Integrin alpha-4 (Homo sapiens), sequence (P05556 whole entry, looked up): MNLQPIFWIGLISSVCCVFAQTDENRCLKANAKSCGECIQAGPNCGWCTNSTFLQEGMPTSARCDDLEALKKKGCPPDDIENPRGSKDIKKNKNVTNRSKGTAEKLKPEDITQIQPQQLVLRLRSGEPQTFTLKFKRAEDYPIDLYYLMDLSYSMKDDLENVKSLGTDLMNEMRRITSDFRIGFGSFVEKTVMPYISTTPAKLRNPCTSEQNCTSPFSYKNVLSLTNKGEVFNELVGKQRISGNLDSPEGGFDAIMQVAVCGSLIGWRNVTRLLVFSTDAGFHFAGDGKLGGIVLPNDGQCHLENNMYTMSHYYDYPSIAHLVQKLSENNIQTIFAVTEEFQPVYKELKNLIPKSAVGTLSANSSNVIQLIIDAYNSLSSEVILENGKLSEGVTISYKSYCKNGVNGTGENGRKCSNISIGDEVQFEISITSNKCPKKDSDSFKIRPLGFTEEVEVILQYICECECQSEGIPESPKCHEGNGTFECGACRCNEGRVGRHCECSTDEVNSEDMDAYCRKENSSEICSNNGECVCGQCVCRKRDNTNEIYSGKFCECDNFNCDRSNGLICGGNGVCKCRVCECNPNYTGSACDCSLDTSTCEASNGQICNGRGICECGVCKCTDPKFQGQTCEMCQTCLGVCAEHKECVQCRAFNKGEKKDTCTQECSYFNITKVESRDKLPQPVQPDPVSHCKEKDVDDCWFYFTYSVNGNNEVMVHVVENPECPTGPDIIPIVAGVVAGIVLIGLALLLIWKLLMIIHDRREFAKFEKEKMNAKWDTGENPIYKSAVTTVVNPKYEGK
# Integrin beta-1 (Homo sapiens) + Integrin alpha-4 (Homo sapiens), sequence (P13612 whole entry, looked up): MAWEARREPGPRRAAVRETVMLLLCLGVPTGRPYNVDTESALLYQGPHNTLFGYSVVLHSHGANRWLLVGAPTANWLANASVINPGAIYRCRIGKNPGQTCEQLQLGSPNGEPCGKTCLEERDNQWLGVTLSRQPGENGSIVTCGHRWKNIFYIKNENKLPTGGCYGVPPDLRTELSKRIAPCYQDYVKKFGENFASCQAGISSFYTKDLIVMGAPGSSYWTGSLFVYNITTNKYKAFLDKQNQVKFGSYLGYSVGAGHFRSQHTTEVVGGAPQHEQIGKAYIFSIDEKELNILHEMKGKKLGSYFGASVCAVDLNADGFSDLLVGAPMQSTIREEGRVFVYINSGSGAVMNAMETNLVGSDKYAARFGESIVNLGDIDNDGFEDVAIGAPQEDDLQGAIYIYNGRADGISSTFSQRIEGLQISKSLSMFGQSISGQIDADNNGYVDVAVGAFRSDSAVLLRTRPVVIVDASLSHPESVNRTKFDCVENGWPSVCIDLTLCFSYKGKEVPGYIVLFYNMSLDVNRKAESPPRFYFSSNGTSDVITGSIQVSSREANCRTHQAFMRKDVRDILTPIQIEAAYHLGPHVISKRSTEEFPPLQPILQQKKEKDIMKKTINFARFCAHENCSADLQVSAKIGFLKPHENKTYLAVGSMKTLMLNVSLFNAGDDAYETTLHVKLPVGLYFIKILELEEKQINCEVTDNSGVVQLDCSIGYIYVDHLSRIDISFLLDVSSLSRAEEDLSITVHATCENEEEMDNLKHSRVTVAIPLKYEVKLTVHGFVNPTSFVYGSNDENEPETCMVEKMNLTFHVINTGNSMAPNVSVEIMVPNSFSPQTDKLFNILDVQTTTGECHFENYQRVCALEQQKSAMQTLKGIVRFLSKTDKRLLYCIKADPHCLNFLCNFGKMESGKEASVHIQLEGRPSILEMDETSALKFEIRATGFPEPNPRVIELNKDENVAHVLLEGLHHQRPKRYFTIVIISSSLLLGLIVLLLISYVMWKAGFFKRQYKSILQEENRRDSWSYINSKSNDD
# [8] = superoxide lowering in aged yeast cells, pilot screen, validation compound set (AID 2706;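 active = superoxide response below 65% of plate, a cut near 3 SD across the whole screen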;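 note: yeast exposed to compound for one week at 30 degrees C before staining; 100% = mean of all compound wells on the same plate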); details: S. cerevisiae aging, superoxide DHE fluorescence; at 10 µM; stronger effect = lower value
# [9] = target: Beta-adrenergic receptor kinase 1 (Homo sapiens) (UniProt P25098); assay: GRK2 binders displacing RNA aptamer, biochemical, validation, human GRK2, bead flow cytometry (AID 488806;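 active = aptamer binding inhibition above 30%, about 3 SD of noise from non-fluorescent compounds; inactive = inhibition at or below 30%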); details: bead-bound GRK2, FAM-aptamer displacement, at 10 µM, stronger effect = higher value
# Beta-adrenergic receptor kinase 1 (Homo sapiens), sequence (P25098 whole entry, looked up): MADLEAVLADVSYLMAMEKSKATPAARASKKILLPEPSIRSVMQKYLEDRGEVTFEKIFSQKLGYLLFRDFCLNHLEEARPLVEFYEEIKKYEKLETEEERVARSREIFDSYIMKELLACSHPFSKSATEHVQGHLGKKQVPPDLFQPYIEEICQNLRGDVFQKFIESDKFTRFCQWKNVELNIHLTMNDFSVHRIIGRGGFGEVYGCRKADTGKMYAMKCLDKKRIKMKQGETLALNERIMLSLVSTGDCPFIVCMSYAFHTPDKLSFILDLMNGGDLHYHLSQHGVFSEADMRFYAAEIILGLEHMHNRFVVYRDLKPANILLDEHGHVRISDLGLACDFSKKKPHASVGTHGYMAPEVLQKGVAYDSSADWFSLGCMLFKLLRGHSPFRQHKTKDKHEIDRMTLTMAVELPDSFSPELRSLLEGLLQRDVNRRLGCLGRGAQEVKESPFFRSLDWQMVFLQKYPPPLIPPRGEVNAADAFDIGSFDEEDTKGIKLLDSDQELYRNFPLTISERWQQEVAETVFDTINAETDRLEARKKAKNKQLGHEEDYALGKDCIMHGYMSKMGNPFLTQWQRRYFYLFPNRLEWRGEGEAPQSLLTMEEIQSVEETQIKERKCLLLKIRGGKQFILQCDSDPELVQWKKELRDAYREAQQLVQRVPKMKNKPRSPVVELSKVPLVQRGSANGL
# [10] = target: Beta-2 adrenergic receptor (Homo sapiens) (UniProt P07550); assay: beta2AR agonists driving receptor internalization, pilot screen, cell-based, FAP fluorogen, flow cytometry, validation set (AID 504459;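 active = percent response above 42, roughly 3 SD of non-fluorescent test compounds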;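 note: agonist-driven loss of surface beta2AR via internalization measured by FAP dye flow cytometry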); details: Am2.2-beta2AR cells, FAP surface receptor flow cytometry; at 10 µM; stronger effect = higher value
# Beta-2 adrenergic receptor (Homo sapiens), sequence (P07550 whole entry, looked up): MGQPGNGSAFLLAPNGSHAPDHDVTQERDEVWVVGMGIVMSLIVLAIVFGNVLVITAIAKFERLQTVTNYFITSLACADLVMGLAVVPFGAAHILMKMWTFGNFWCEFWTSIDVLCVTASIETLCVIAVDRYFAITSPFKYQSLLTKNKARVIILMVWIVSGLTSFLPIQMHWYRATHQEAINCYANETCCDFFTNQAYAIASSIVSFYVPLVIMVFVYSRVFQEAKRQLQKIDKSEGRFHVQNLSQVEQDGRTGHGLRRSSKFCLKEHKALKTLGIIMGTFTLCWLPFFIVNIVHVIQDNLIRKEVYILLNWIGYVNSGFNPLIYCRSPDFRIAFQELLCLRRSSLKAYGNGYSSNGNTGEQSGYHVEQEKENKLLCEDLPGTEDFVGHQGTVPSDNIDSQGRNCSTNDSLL
# [11] = target: AP-2 complex subunit beta (Homo sapiens) (UniProt P63010); assay: inhibitors of arrestin peptide binding to AP2, pilot screen, biochemical, validation set, GST-AP2 beads, flow cytometry (AID 504541;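 active = inhibition above 54%, about 3 SD of non-fluorescent compounds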;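 note: AP2 carries R879A mutation and is captured from E. coli lysate; bead-bound FITC arrestin peptide fluorescence measuring arrestin peptide binding to AP2; 0% = DMSO wells and 100% = excess unlabeled arrestin peptide control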); details: FITC arrestin peptide, at 10 µM, stronger effect = higher value, AP2 beta2 appendage fragment, R879A mutant
# AP-2 complex subunit beta (Homo sapiens), sequence (P63010 whole entry, looked up, the tested form may be a part, one chain of several): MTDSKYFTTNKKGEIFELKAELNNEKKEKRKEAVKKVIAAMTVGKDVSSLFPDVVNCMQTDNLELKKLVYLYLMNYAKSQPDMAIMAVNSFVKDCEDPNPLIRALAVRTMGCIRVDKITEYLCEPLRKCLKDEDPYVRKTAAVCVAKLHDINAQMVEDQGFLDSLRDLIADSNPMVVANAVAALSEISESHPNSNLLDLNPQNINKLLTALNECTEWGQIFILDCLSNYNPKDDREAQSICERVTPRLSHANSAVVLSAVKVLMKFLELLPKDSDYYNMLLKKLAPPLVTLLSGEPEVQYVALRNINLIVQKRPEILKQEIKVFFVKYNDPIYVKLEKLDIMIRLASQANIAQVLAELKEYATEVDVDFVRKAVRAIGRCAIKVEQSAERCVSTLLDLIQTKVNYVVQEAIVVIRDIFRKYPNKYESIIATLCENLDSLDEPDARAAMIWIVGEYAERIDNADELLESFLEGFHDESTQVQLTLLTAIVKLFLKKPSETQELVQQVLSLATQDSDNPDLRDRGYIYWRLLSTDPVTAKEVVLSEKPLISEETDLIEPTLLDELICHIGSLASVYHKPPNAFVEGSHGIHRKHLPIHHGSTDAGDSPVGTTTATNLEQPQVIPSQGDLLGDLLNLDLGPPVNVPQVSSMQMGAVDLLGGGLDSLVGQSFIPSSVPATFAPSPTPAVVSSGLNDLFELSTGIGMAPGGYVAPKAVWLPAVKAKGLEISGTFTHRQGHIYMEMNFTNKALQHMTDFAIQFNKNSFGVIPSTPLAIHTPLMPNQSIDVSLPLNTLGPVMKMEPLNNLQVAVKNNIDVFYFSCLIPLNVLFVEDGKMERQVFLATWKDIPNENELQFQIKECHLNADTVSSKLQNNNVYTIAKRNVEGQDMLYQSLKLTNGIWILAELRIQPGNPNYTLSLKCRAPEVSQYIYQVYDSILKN
# [12] = yeast V-ATPase proton transport modulators, S. cerevisiae, pHLuorin, HTS validation (AID 504600; in the data active = response above about 15%;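 note: plate controls were DMSO for no effect and reference compound for full effect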); details: S. cerevisiae pHLuorin cytosolic pH, at 10 µM, stronger effect = higher value
# [13] = system: anti-desmoglein-3 scFv antibody binding to human DSG3; assay: inhibitors of anti-DSG3 scFv binding to DSG3, pilot screen, biochemical, validation compound set, bead-based, flow cytometry (AID 588368;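 active = binding below the plate cutoff, the plate median minus 3 SD, with a reading above zero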;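 note: signal is the median channel fluorescence of bead-bound GFP antibody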); details: Protein G beads, DSG3-Fc, scFv-GFP binding, at 10 µM, stronger effect = lower value
# [14] = inhibitors of fungal efflux pumps CDR1, CDR2, MDR1, pilot screen, validation compound set, multiplex, phenotypic (AID 588506);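 note: Nile Red retained in cells so higher fluorescence means more efflux inhibition; 0 = negative control wells and 1 = enniatin B 25 µM full block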; details: S. cerevisiae pump-expressing triplex, Nile Red efflux flow cytometry; at 10 µM; stronger effect = higher value; the pumps come from Candida albicans
# [15] = target: ATP-binding cassette sub-family B member 6 (Homo sapiens) (UniProt Q9NP58); assay: ABCB6 transporter inhibitors, pilot screen, K562-ABCB6 cells, flow cytometry, validation set (AID 588550;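 active = inhibition above the screen-wide mean plus 3 SD, about 51%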;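 note: 0% = DMSO wells and 100% = benzethonium chloride 70 µM positive control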); details: K562-ABCB6 porphyrin accumulation, 1 h, at 10 µM, stronger effect = higher value
# ATP-binding cassette sub-family B member 6 (Homo sapiens), sequence (Q9NP58 whole entry, looked up): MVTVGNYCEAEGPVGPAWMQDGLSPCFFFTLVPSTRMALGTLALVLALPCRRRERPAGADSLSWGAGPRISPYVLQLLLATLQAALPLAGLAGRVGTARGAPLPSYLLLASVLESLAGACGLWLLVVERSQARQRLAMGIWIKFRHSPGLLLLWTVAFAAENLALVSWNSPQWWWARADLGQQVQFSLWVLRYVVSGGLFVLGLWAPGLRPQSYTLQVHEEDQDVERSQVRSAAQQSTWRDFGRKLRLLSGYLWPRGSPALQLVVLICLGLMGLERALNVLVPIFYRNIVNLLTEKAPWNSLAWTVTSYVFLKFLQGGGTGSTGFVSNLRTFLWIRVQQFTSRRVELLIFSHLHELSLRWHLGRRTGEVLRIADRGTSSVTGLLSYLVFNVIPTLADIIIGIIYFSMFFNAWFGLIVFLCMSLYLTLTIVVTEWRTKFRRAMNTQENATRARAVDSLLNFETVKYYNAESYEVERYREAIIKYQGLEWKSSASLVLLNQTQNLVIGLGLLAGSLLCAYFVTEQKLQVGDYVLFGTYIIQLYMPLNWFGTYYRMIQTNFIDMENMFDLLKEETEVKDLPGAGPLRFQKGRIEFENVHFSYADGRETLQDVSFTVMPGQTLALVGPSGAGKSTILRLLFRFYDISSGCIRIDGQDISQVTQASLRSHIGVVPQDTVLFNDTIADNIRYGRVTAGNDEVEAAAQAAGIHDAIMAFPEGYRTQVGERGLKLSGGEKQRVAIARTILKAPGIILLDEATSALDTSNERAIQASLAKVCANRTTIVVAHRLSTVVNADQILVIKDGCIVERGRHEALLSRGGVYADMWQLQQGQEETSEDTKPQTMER
# [16] = promoters of myeloid differentiation in arrested cells, primary screen, cell-based, GFP/MAC1 double positive, flow cytometry, validation set (AID 588685;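 active = differentiation response of at least 50%, scaled between solvent and reference control, from cells with both markers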;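 note: compound exposure lasts four days before antibody staining and flow analysis; 0% = DMSO wells and 100% = 5 µM fulvestrant positive control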); details: ER-HoxA9 marrow cells, stronger effect = higher value, normalized: vehicle 0, fulvestrant 100
SMILES,percent of DMSO control GFP [1],GFP response vs DMSO [2],percent response of DMSO control [3],GFP response vs DMSO [4],"GFP response, % of DMSO [5]",double positive events [6],vesicle binding response [6],inhibition [7],superoxide response (% of plate) [8],aptamer binding inhibition [9],response [10],inhibition [11],response [12],binding (% of control) [13],efflux inhibition (fraction of control) [14],inhibition [15],differentiation response [16]
Cc1cccc(-n2c(Cc3ccccc3)n[nH]c2=S)c1,93.9% (inactive),106% (inactive),88.2% (inactive),124% (inactive),100% (inactive),61.2%,102% (inactive),-18.2% (inactive),103% (inactive),4% (inactive),-0.19% (inactive),-2.3% (inactive),1.08% (inactive),95.5% (inactive),-0.1 (inactive),4% (inactive),-13.6% (inactive)
COc1c2c(nc3occc13)C(CC=C(C)C)(OC)C(O)CC2 (stereo not drawn),89.1% (inactive),131% (inactive),110% (inactive),95.7% (inactive),98.2% (inactive),63.2%,144% (inactive),-4.21% (inactive),95.4% (inactive),6% (inactive),3.58% (inactive),-9.37% (inactive),-1.04% (inactive),103% (inactive),0.01 (inactive),11% (inactive),3.28% (inactive)
COc1cc(C(=O)NCCCCCC(=O)O)cc(OC)c1OC,104% (inactive),105% (inactive),102% (inactive),103% (inactive),108% (inactive),65.5%,199% (inactive),5.61% (inactive),100% (inactive),2% (inactive),11.2% (inactive),-5.4% (inactive),1.93% (inactive),101% (inactive),-0.23 (inactive),1% (inactive),-19.2% (inactive)
CC(C)CN(C)Cc1c(C(=O)N2CCc3ccccc3C2)nc2ccc(Cl)cn12,105% (inactive),103% (inactive),107% (inactive),98% (inactive),105% (inactive),62.4%,147% (inactive),8.29% (inactive),99.2% (inactive),0% (inactive),-16.8% (inactive),20.6% (inactive),-4% (inactive),104% (inactive),0.22 (inactive),11% (inactive),-13.3% (inactive)
CC(C)=CC/C=C1\CCC(C(=O)O)C(C(=O)O)C1 (stereo not drawn),89.5% (inactive),123% (inactive),95.2% (inactive),81.4% (inactive),87.5% (inactive),63.2%,160% (inactive),-14.9% (inactive),91.6% (inactive),6% (inactive),-0.75% (inactive),-6.38% (inactive),1.64% (inactive),103% (inactive),-0.35 (inactive),14% (inactive),-2.46% (inactive)
CN(C)c1ccc(CNCCC(Cc2ccccc2)c2ccco2)cc1 (stereo not drawn),101% (inactive),93.5% (inactive),108% (inactive),89.4% (inactive),101% (inactive),58.2%,31.1% (inactive),1.12% (inactive),92.3% (inactive),-4% (inactive),9.55% (inactive),-16.6% (inactive),2.43% (inactive),105% (inactive),0.17 (inactive),4% (inactive),-5.68% (inactive)
CCC(=O)O[C@]1(C(=O)CCl)[C@@H](C)C[C@H]2[C@@H]3CCC4=CC(=O)C=C[C@]4(C)[C@@]3(F)[C@@H](O)C[C@@]21C,99.8% (inactive),103% (inactive),106% (inactive),91.5% (inactive),106% (inactive),64.6%,228% (inactive),-9.13% (inactive),120% (inactive),4% (inactive),11.3% (inactive),3.88% (inactive),-2.3% (inactive),97.9% (inactive),1.03 (active),-10% (inactive),-13.3% (inactive)
Cc1ccc(CN2CCN(CCCc3ccccc3)CC2CCO)cc1 (stereo not drawn),103% (inactive),104% (inactive),106% (inactive),97.3% (inactive),104% (inactive),62.7%,219% (inactive),7.85% (inactive),106% (inactive),1% (inactive),9.66% (inactive),30.3% (inactive),-5.49% (inactive),102% (inactive),-0.01 (inactive),-8% (inactive),10% (inactive)
Cc1c(OCC(F)(F)F)ccnc1CS(=O)c1nc2ccccc2[nH]1 (stereo not drawn),95.1% (inactive),101% (inactive),97% (inactive),119% (inactive),118% (inactive),58.8%,153% (inactive),-64.1% (inactive),111% (inactive),1% (inactive),24.6% (inactive),-4.09% (inactive),-4.18% (inactive),106% (inactive),0.04 (inactive),-6% (inactive),-4% (inactive)
